Results filed as inconclusive are left out. Entries that show only a call come without a potency. Active and inactive are the calls of the source. The call rests on the fitted dose curve; in most records, active means well fitted cell-killing curve with a large enough effect; inconclusive means small, poorly fitted or top-dose-only effect; inactive means flat fitted curve, though single readings scatter.
Assay: Identifying Small Molecule Inhibitors of Pancreatic Cancer Stem Cells (SN12C, Adherent) (AID 1259358);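 further: cell survival measured after 48 h of compound exposure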
Conditions: viability/growth inhibition; series mostly up to 46.1 µM
Description: Progenitor-like cancer cells, often referred to as cancer stem cells (CSC), are believed to be the drivers of therapeutic resistance and rapid recurrence. CSCs are postulated to reside in specific niches characterized by low oxygen tension, limited nutrient supply, and high redox load. Selectively targeting CSC, alone or in combination with cytotoxic agents, as a means to produce durable remissions is an appealing concept. Modeling these cells in in vitro setting is an important step in finding new therapies and/or targets. Multiple reports highlight that forcing cells in culture into 3-dimensionaly architectures (spheroids) re-establishes key progenitor-like transcriptional signatures. Pancreatic cancer is among the diseases with the most dismal outlook which is driven, largely, by recurance following front-line therapies. […] In hopes of deriving new insight into the targeting of these pancreatic CSCs we examined three established pancreatic cancer cell lines in cytotoxicity assays versus a collection of approved and investigational drugs. Importantly, we screened these lines as traditional monolayer (2D) and spheroid (3D) formats to gain an appreciation of agents with differential activity.
Multicellular tumor spheroids from Panc1, MiaPaCa-2, and the primary low-passage tissue culture line SB.06 were seeded in stem cell media (SCM) in nonadherent 6-well plates coated with hydrogel (Corning Life Sciences, Chelmsford, Mass) and pancreatic spheres generated for 14 days before screening. Cells were seeded into 1536-well solid-bottom white tissue culture treated Greiner Bio One Plates (789173-F) using a MultiDrop Combi (Thermofisher Scientific) dispenser and a small sterile cassette. One column was media alone to be used as a :"no cells" control. The plates were then covered with sterilized stainless steel gasketed lids from Kalypsys. After allowing cells to attach for 4 hours, 23 nL of test compound or control (negative control DMSO and positive control 9.2 uM Bortezomib-final) were added from a 1536-well polypropylene compound source plate to each well using a 1536 head pin tool from Kalypsys. Cells were then incubated for 48 hours at 37C, 95% relative humidity and 5% CO2. After 48 hours, plates were removed from the incubator and 3 uL of CellTiter-Glo (Promega) was added using an Aurora Flying Reagent Dispenser Bioraptor. Plates were incubated at room temperature for 10 minutes prior to reading the luminescence on the Viewlux (PerkinElmer). The relative luciferase units are used to calculate the percent activity using the activity of DMSO in the cells and no cells columns for normalization of no inhibition and full inhibition respectively.
Potency means the concentration at half of the fitted maximal effect.

With `CCCCC/C=C\C/C=C\C/C=C\C/C=C\CCCC(=O)NC1CC1` as the molecule, how does the Potency read?
Its Potency is “inactive”.

For `Cn1cc(C2=C(c3cn(C4CCN(Cc5ccccn5)CC4)c4ccccc34)C(=O)NC2=O)c2ccccc21`, which Potency is on record?
Its Potency is “inactive”.

Which Potency does the source give for `COc1ccc(C(=O)c2c(C)n(CCN3CCOCC3)c3ccccc23)cc1` here?
Its Potency is “inactive”.

With `CC(O)(CS(=O)(=O)c1ccc(F)cc1)C(=O)Nc1ccc(C#N)c(C(F)(F)F)c1` (stereo not given) as the molecule, how does the Potency read?
Its Potency is “inactive”.

With `C[C@@H]1[C@@H](CC(C[C@H]2O[C@@H]3O[C@]4(C)CC[C@@H]5[C@H](C)CC[C@@H]([C@H]2C)[C@@]35OO4)C[S+](=O)([O-])c2ccc(COC(=O)N(C)C)cc2)O[C@@H]2O[C@]3(C)CC[C@H]4[C@H](C)CC[C@@H]1[C@@]24OO3` (stereo not given in full) as the molecule, how does the Potency read?
The Potency was 118 nM (active).

Which Potency does the source give for `Cc1cc(SCc2sc(-c3ccc(C(F)(F)F)c(F)c3)nc2C)ccc1OCC(=O)O` here?
The Potency was “inactive”.

For `CC1=C2C[C@@H]3[C@@H](CC=C4C[C@@H](O)CC[C@@]43C)[C@@H]2CC[C@]12O[C@H]1C[C@H](C)CN[C@H]1[C@H]2C`, which Potency is on record?
The Potency was “inactive”.

Which Potency does the source give for `C[C@]12CCC(=O)C(O)=C1CC[C@@H]1[C@@H]2CC[C@]2(C)C(=O)CC[C@@H]12` here?
Its Potency is “inactive”.

Which Potency does the source give for `Cn1c(CCCC(=O)O)nc2cc(N(CCCl)CCCl)ccc21` here?
Its Potency is “inactive”.

With `COC[C@H]1OC(=O)c2coc3c2[C@@]1(C)C1=C(C3=O)C2CCC(=O)[C@@]2(C)C[C@H]1OC(C)=O` (stereo not given in full) as the molecule, how does the Potency read?
The Potency was “inactive”.
